High-throughput results deposited in PubChem BioAssay by National Center for Advancing Translational Sciences (NCATS).
Rows were chosen to be rich in hits. Some 18% of all compounds tested hit in one or more screens of this group.
IL1B secr inh: inflammasome signaling inhibition, IL-1 beta readout; THP-1 LPS/ATP IL-1B secretion, AlphaLISA, 16 h; active compounds read low; activity change, % at 57.5 µM; 360,000 compounds, 4.7% hits; AID 743279; in the data active means activity change below about -50%; inconclusive means mostly about -30% to -49%
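THP-1 cells pretreated 1 hr with compounds (up to 57.5 uM final), then stimulated with LPS (250 ng/mL final) plus ATP (1.25 mM final); secreted IL-1B measured by AlphaLISA after 16 hr, decreased signal indicating inhibition.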
DT40 TDP1 CPT: growth inhibition of DT40 Tdp1-/-;hTDP1 cells with camptothecin (screen for TDP1 inhibitors). chicken DT40 Tdp1-/-;hTDP1 cells + 20 nM CPT, ATP luminescence, 48 h. Potency, µM (highest dose often 46.2 µM), usual class: inhibitors. 420,000 compounds, 12% hits; further: nearly all actives have a fitted effect of over 55% in size
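Chicken DT40 Tdp1-/- cells complemented with human TDP1, 400 cells/well, exposed to compounds plus 20 nM camptothecin for at least 48 h at 37 C; viability read as ATP content by CellTiter-Glo luminescence.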
RORg inh: ROR gamma (mouse) transcription inhibition | P51450 | Drosophila S2 Gal4-RORgamma UAS-luciferase reporter, 20 h | Potency, µM (top dose mostly 53.6 µM), hits mostly inhibitors | 310,000 compounds, 5.4% hits | AID 2551; further: nearly all actives have a fitted effect of over 60% in size
Target sequence (P51450 whole entry, looked up, the tested form may be a part): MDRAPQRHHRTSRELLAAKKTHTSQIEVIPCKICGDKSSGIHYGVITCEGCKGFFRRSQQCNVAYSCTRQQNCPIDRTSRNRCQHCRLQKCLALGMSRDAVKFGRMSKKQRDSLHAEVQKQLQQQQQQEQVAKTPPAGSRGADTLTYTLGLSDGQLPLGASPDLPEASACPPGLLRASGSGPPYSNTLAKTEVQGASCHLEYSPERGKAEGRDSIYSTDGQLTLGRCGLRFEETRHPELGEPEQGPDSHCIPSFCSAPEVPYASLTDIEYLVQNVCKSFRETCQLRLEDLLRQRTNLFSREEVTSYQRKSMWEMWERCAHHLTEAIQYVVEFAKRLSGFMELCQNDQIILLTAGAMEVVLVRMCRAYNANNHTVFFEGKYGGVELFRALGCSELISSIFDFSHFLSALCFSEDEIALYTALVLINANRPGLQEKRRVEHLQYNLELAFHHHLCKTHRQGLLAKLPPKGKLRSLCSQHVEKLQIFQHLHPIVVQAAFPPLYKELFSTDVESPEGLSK
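Compounds are pin-transferred onto Drosophila Schneider cells expressing a copper-inducible Gal4–ROR gamma transactivation domain fusion. After 1 hr, copper sulfate is added to 700 uM final; luciferase is read 20 hr later.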
VP16 counter: counter-screen for ROR gamma inhibitors: Gal4-VP16 reporter; Potency, µM (top dose mostly 53.6 µM), most hits filed as inhibitors; 310,000 compounds, 3.5% hits; Drosophila S2 Gal4-VP16 UAS-luciferase, luminescence, 20 h;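 further: Gal4-VP16 expression switched on by copper sulfate through the metallothionein promoter; nearly all actives have a fitted effect of over 50% in size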
DT40 TDP1 no CPT: qHTS for Inhibitors of human tyrosyl-DNA phosphodiesterase 1 (TDP1): qHTS in cells in absence of CPT. AID 686978, 2013. Potency, µM (series often up to 46.2 µM), hits mostly inhibitors. DT40 Tdp1-/- hTDP1 cells, no CPT, ATP luminescence, 48 h. 420,000 compounds, 15% hits; further: nearly all actives have a fitted effect of over 55% in size
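Growth of hTDP1-complemented DT40 Tdp1-knockout cells is measured by ATP luminescence after at least 48 hr compound exposure at 37 °C, with DMSO substituting for the 20 nM CPT used in the parallel screen.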
LDHA inh: blocks human lactate dehydrogenase A. purified LDHA, NADH/diaphorase-resazurin fluorescence; active compounds read low. activity change, % (values are at about 110 or 230 µM). 480,000 compounds, 0.15% hits. AID 1347041; in the data active means activity change below about -30%; inconclusive means mostly about -25% to -30%
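LDH5 2 nM; NADH 0.06 mM, pyruvate 0.2 mM; 200 mM Tris pH 7.4, EDTA, Tween-20; 5 min RT. Detection: diaphorase 0.133 mg/mL + resazurin 37 µM, fluorescence ex540/em590 at 0 and 20 min; normalized to enzyme-free and DMSO wells.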
A number is an active result; 0 = inactive; ? = inconclusive; - = no result given; + = active, no number; [ ] = dose if it differs, or a comment. Unless noted, the call rests on the fitted dose curve; in most records, active means well fitted curve in the direction sought with a large enough effect; inconclusive means small, poorly fitted or top-dose-only effect, or another doubt; inactive means no such curve, though single readings can be large; an effect the other way counts as inactive or inconclusive.

SMILES	IL1B secr inh	DT40 TDP1 CPT	RORg inh	VP16 counter	DT40 TDP1 no CPT	LDHA inh
COc1ccc(NC(=O)CN2CCN(CC(=O)Nc3ccccc3Cl)CC2)cc1	0	?	0	0	?	0
Cc1ccccc1S(=O)(=O)Cc1ccc(C(=O)NCCN(Cc2ccccc2)C(C)C)o1	0	?	0	0	16.4µM	0
CC1CCCCC1Nc1ncnc2sccc12 (stereo not given)	0	18.4µM	?	?	?	0
O=C(NCC1CCCO1)c1ccc2c(c1)N(Cc1ccc(F)cc1)CCS2 (stereo not given)	0	?	0	0	?	0
CCS(=O)(=O)c1ncc(Cl)c(C(=O)N2CCN(c3ccc(OC)cc3)CC2)n1	-	?	-	-	4.1µM	0
O=C(O)/C=C/C(=O)c1c(-c2ccccc2)[nH]c2ccccc12	0	?	14µM	?	?	0
COc1cc(/C=C2/CCCC(C(=O)C(F)(F)F)=C2O)ccc1O	0	0	?	0	0	0
COc1ccc(C(=O)Nc2cc(C)on2)cc1[N+](=O)[O-]	0	0	0	0	0	0
CCCCCN(C(=O)CCC(=O)OCc1ccc(Cl)cc1Cl)c1c(N)n(CCCC)c(=O)[nH]c1=O	-66	?	-	-	?	0
O=[N+]([O-])c1ccc(/C=N/Nc2nc(N3CCCC3)nc(N3CCCC3)n2)o1	0	23µM	0	0	?	0
O=C(CSc1cccc[n+]1[O-])c1cc2ccccc2o1	0	21µM	?	?	?	0
CN(c1ccccc1)S(=O)(=O)c1ccc(C(=O)Nc2ccncc2)cc1	0	?	-	-	14.6µM	0
Cc1ccc(NC(=O)Nc2cccs2)cc1	0	16µM	0	0	26µM	0
CN(C)c1ccc(-c2nn3c(C4CCCCC4)nnc3s2)cc1	0	16µM	0	0	23µM	0
Cc1cc(Cl)c(S(=O)(=O)NC2CCCCC2)cc1OCC(=O)Nc1nncs1	0	26µM	0	0	23µM	0
OC(CNCc1ccco1)Cn1c2ccc(Br)cc2c2cc(Br)ccc21 (stereo not given)	-59	15µM	0	?	18µM	0
N#CC1(C(N)=O)C(c2ccccc2)CC(=O)CC1c1ccccc1 (stereo not given)	-	-	-	-	-	0
O=C(NCCNS(=O)(=O)c1cccc2nonc12)c1ccc2cc[nH]c2c1	-	-	-	-	-	0
N=C1C(c2nc3ccccc3c(=O)[nH]2)=C(O)CN1c1ccc(Cl)c(Cl)c1	-	-	-	-	-	0
O=C(Nc1ccc(S(=O)(=O)N2CCC(Cc3ccccc3)CC2)cc1)C1=COCCO1	-	-	-	-	-	0
CCN(CC)C(=O)[C@H]1CC(CC(=O)NC/C=C(\C)CCC=C(C)C)C(=O)N2CCc3c([nH]c4ccccc34)[C@]12C (stereo not given in full)	?	23µM	-	-	?	0
Cc1cccc(S(=O)(=O)NC(=O)C2(C)CCN2C(=O)c2ccccc2CCc2ccccc2)c1 (stereo not given)	0	?	-	-	+	0
CCc1ccccc1NC(=O)N[C@H](C(=O)O)C(C)CC (stereo not given in full)	0	?	0	0	15µM	0
COc1ccccc1N1CCN(C(=O)c2ccc3c(=O)n(Cc4ccco4)c(=S)[nH]c3c2)CC1	0	?	6.3µM	?	?	0
O=C(Nc1nccs1)c1csc2c1CCCC2	0	0	?	10µM	0	0
SMILES	IL1B secr inh	DT40 TDP1 CPT	RORg inh	VP16 counter	DT40 TDP1 no CPT	LDHA inh
OCC1(Cc2ccccc2)CCN(C2CCN(c3ccc(F)c(F)c3)CC2)CC1	-118	0	0	0	12µM	0
CC(=O)N1c2ccccc2CC1C(=O)N1CCN(c2cccc(C)c2C)CC1 (stereo not given)	-	23µM	-	-	15µM	0
COc1cc(C(Nc2ccccn2)c2c(NC(=O)c3ccco3)sc(C)c2C)cc(OC)c1OC (stereo not given)	0	0	?	0	?	0
Cn1c(=O)c2nc(SCc3ccc(F)cc3)n(C)c2n(C)c1=O	-	-	-	-	-	0
O=C(O)c1ccc(-c2ccc(Cl)cc2)s1	-	-	-	-	-	0
Cc1[nH]c(-c2ccccc2)nc1C(=O)O	-	-	-	-	-	0
O=C(CS(=O)(=O)c1ccccc1)Nc1nc(-c2ccc(F)cc2)cs1	0	?	0	0	?	0
O=C(NC(=S)N1CCc2ccccc21)c1ccccc1Br	0	18.4µM	0.1µM	0.891µM	20.6µM	0
COC(=O)C1(C(=O)OC)C[C@H](c2ccc(OC)cc2)N(Cc2ccccc2OC)[C@@H]1c1ccc(OC)cc1	?	?	-	-	21µM	0
CCCC(=O)Nc1ccc(Cl)c(-c2nc3ccccc3o2)c1	-	-	-	-	-	0
CCOc1cc(CNCC(O)c2ccccc2)ccc1Oc1nnnn1-c1ccccc1 (stereo not given)	-	-	-	-	-	0
O=S(=O)(Nc1cccc(C#Cc2cccs2)c1)c1cccs1	-	-	-	-	-	0
O=C(NCC1CCN(C2CCCC2)C1)Nc1ccccc1Cl (stereo not given)	-	-	-	-	-	0
CC(C)(C)OC(=O)COc1ccc2c(-c3ccccc3)cc(=O)oc2c1	-	-	-	-	-	0
Cc1ccnc(NC(c2ccccn2)c2c(C)[nH]c3ccccc23)c1 (stereo not given)	-106	?	0	0	?	0
CCCCn1nc(C(=O)N2CCCC(c3nc4ccccc4s3)C2)c2ccccc2c1=O (stereo not given)	-	-	-	-	-	0
COC(=O)C[C@H]1c2cc(F)ccc2S(=O)(=O)N1c1ccc(N(C)C)cc1	0	?	-	-	13µM	0
C=CCNC(=O)C1CCN(Cc2ccc(Cl)cc2)CC1	-	-	-	-	-	0
CCNc1nc(NCC)nc(N/N=C/c2ccc([N+](=O)[O-])o2)n1	0	16µM	?	0	16µM	0
CN(C(=O)CSc1nc2ccc(NC(=O)c3cccs3)cc2s1)c1ccccc1	-	23µM	-	-	16µM	0
Cc1ccc2c(Cl)cc(Cl)c(OCC(=O)N3CCOCC3)c2n1	0	0	-	-	0	0
CC(=O)c1ccc(NC(=S)Nc2cccc(Cl)c2C)cc1	0	0	11µM	?	0	0
COC(=O)c1cc(-c2ccc(Cl)cc2)n[nH]1	0	?	0	0	0	0
COc1ccc(C2=CC(=O)C[C@H](c3ccc(OC)c(OC)c3)C2)cc1	0	13µM	-	-	18µM	0
CCCCNC(=O)c1cc(-c2ccc(F)cc2)on1	0	13µM	0	0	?	0
SMILES	IL1B secr inh	DT40 TDP1 CPT	RORg inh	VP16 counter	DT40 TDP1 no CPT	LDHA inh
Cc1cc(C)nc(N/C(=N\S(=O)(=O)Cc2ccccc2)Nc2cccc(Cl)c2C)n1	0	?	0	0	?	0
CC(=O)NNc1nc(-c2ccc(NC(C)=O)cc2)cs1	0	0	0	?	0	0
C=C(C)COc1ccc2c(C)c(CCC(=O)NCc3ccc(S(N)(=O)=O)cc3)c(=O)oc2c1	-	-	-	-	-	0
COc1cccc(-n2ccn3c(SCC(=O)N4CCN(c5ccc(F)cc5)CC4)nnc3c2=O)c1	-	-	-	-	-	0
COc1ccccc1N1CCN(c2nc3ccc(C(=O)c4ccccc4)cc3n3c(C)nnc23)CC1	-	0	-	-	0	0
CCc1ccc(CN2CCC(n3nccc3NC(=O)c3ccccc3C)CC2)cc1	0	21µM	0	0	?	0
CCOc1ccc2c(c1)S/C(=C\c1cccc(Oc3ccc(Cl)cc3)c1)C(=O)N2	-	-	-	-	-	0
